Experimental data reported in PubChem BioAssay AID624101 (Broad Institute, 2012).
In all, about 70,000 compounds went through this assay and about 120 (0.17%) were called active. Many of the other results were omitted from the sample, so actives are more common in it than they were. Unmarked numbers belong to inactive results. Rule as the data show it: active = inhibition above about 34%; inconclusive = no clear call, values can overlap the other calls; inactive = below about 11%.
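Also: 0% = DMSO and 100% = no enzyme.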

Each molecule was assayed against Isocitrate dehydrogenase [NADP] cytoplasmic (Homo sapiens) (UniProt O75874) (assay: PubChem AID 624101). Conditions: IDH1 R132H reductase, diaphorase/resazurin fluorescence, 60 min; at 10 µM; hits give high values.
Chain of Isocitrate dehydrogenase [NADP] cytoplasmic (Homo sapiens) (O75874 whole entry R132H): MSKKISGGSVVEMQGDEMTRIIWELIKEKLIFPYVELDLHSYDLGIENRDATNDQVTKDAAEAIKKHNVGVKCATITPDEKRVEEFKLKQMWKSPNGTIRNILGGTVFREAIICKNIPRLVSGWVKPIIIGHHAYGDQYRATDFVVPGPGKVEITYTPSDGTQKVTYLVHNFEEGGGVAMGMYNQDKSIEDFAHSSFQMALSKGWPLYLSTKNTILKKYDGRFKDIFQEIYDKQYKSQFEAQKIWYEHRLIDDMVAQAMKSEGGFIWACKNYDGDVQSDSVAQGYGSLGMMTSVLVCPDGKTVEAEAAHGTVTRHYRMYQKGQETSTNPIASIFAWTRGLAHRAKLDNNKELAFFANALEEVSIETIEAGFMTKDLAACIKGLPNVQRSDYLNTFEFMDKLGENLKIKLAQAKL
In the case of C[C@@H]1CN([C@H](C)CO)C(=O)c2cc(-c3ccccc3)cnc2O[C@H]1CN(C)C(=O)Nc1ccccc1, the inhibition is reported as -0.031%.
With C[C@@H]1CN([C@@H](C)CO)C(=O)c2cc(-c3ccccc3F)cnc2O[C@H]1CN(C)C(=O)C1CC1 the inhibition was 0.564%.
Molecule CCC(=O)Nc1ccc2c(c1)C(=O)N(C)C[C@H](OC)[C@H](C)CN(Cc1ccccc1F)[C@H](C)CO2 has an inhibition of 0.217%.
With CO[C@H]1CN(C)C(=O)c2cc(NS(C)(=O)=O)ccc2OC[C@H](C)N(C(=O)C2CCCC2)C[C@H]1C the inhibition was 0.272%.
With CN(C)CC(=O)Nc1ccc2c(c1)[C@H]1C[C@H](CC(=O)NCc3ccccc3)O[C@@H](CO)[C@H]1O2 the inhibition was -0.369%.
In the case of Cc1noc(C)c1NC(=O)N(C)C[C@H]1Oc2ccc(NS(=O)(=O)c3ccc(Cl)cc3)cc2CC(=O)N([C@H](C)CO)C[C@@H]1C, the inhibition is reported as 0.108%.
With CO[C@H]1CN(C)C(=O)c2cc(NC(=O)C3CC3)ccc2OC[C@@H](C)NC[C@H]1C the inhibition was -0.162%.
In the case of O=S(=O)(N[C@@H]1CC[C@H](CCn2cc(C3(O)CCCC3)nn2)O[C@@H]1CO)c1ccc(Cl)cc1, the inhibition is reported as 0.461%.
With CCCN(C)C[C@@H]1Oc2cc(C#CCc3ccccc3)ccc2S(=O)(=O)N([C@H](C)CO)C[C@@H]1C the inhibition was 35.5% (active).
Molecule O=C(N[C@H]1CC[C@H](CCNS(=O)(=O)c2ccc(F)cc2)O[C@H]1CO)C1CCC1 has an inhibition of -0.096%.
Molecule C[C@H](NC(=O)C[C@@H]1CC[C@@H](NC(=O)Cc2ccccn2)[C@@H](CO)O1)c1ccccc1 has an inhibition of 0.0085%.
O=C(C[C@@H]1CC[C@H](NS(=O)(=O)c2cccc(F)c2)[C@H](CO)O1)N1CCCCC1 gave an inhibition of 0.0905%.
CCC(=O)Nc1ccc2c(c1)C(=O)N(C)C[C@H](OC)[C@H](C)CN(C(=O)c1ccccc1F)[C@@H](C)CO2 was tested, and the inhibition was -0.083%.
CCCNC(=O)Nc1ccc2c(c1)C(=O)N(C)C[C@@H](OC)[C@@H](C)CN(C)[C@@H](C)CO2 showed an inhibition of -0.291%.
For O=C(NCC[C@H]1CC[C@H](NC(=O)C2CC2)[C@@H](CO)O1)c1cc(Cl)cc(Cl)c1, the inhibition was -0.0835%.
CCC(=O)Nc1ccc2c(c1)C(=O)N(C)C[C@H](OC)[C@H](C)CN(C(=O)C1CCC1)[C@@H](C)CO2 was tested, and the inhibition was 0.203%.
Molecule O=C(Nc1ccccc1F)N[C@@H]1CC[C@H](CC(=O)N2CCCCC2)O[C@H]1CO has an inhibition of 0.211%.
Cc1ccc(-c2cnc3c(c2)C(=O)N([C@@H](C)CO)C[C@H](C)[C@H](CN(C)C(=O)c2cccnc2)O3)cc1 was tested, and the inhibition was -1.23%.
In the case of CO[C@H]1CN(C)C(=O)c2ccc(NC(=O)c3ccc4c(c3)OCO4)cc2OC[C@@H](C)NC[C@@H]1C, the inhibition is reported as 0.0335%.
CN(C)CCCNC(=O)C[C@@H]1C=C[C@H](NC(=O)c2ccccc2F)[C@H](CO)O1 was tested, and the inhibition was 0.626%.
CO[C@@H]1CN(C)C(=O)c2ccc(NS(C)(=O)=O)cc2OC[C@@H](C)N(C(=O)C2CCOCC2)C[C@@H]1C was tested, and the inhibition was -0.272%.
CO[C@H]1CN(C)C(=O)c2ccc(NC(=O)Nc3ccc4c(c3)OCO4)cc2OC[C@H](C)NC[C@H]1C was tested, and the inhibition was -0.152%.
C[C@@H]1CN([C@@H](C)CO)S(=O)(=O)c2ccc(C#CCC3CCCC3)cc2O[C@@H]1CN(C)C was tested, and the inhibition was -1.79%.
In the case of O=C(C[C@H]1CC[C@@H](NC(=O)Nc2ccc(F)cc2)[C@@H](CO)O1)NCCN1CCCC1, the inhibition is reported as -0.0445%.
O=C(Nc1ccc(C(F)(F)F)cc1)N[C@@H]1CC[C@H](CCNC(=O)c2ccccc2F)O[C@H]1CO gave an inhibition of 0.069%.
For CNC[C@H]1Oc2cc(C#Cc3ccccc3)ccc2S(=O)(=O)N([C@@H](C)CO)C[C@@H]1C, the inhibition was 4.92%.
CO[C@@H]1CN(C)C(=O)c2ccc(NC(=O)c3ccc(F)cc3)cc2OC[C@H](C)N(C)C[C@H]1C was tested, and the inhibition was 0.002%.
O=C(C[C@@H]1C[C@H]2c3cc(NC(=O)C4CCOCC4)ccc3O[C@H]2[C@@H](CO)O1)NCCN1CCCCC1 gave an inhibition of -0.003%.
In the case of CO[C@H]1CN(C)C(=O)c2cc(NC(=O)Nc3ccccc3)ccc2OC[C@@H](C)N(C(=O)Nc2c(C)noc2C)C[C@@H]1C, the inhibition is reported as -0.138%.
In the case of CO[C@H]1CN(C)C(=O)c2cc(NC(=O)C3CC3)ccc2OC[C@H](C)N(C(=O)CN(C)C)C[C@H]1C, the inhibition is reported as 0.155%.
O=C(C[C@H]1C[C@H]2c3cc(NS(=O)(=O)c4ccc(F)cc4)ccc3O[C@H]2[C@H](CO)O1)NCc1cc(F)ccc1F was tested, and the inhibition was -0.236%.
With O=C(C[C@H]1C=C[C@H](NC(=O)CC2CC2)[C@H](CO)O1)NCc1ccc(Cl)cc1 the inhibition was -0.172%.
With CN(C)C(=O)C[C@@H]1C[C@@H]2c3cc(NC(=O)c4ccc5c(c4)OCO5)ccc3O[C@@H]2[C@H](CO)O1 the inhibition was -0.927%.
C/C=C/c1cnc2c(c1)C(=O)N([C@H](C)CO)C[C@H](C)[C@H](CN(C)C(=O)c1cccc(F)c1)O2 showed an inhibition of 0.473%.
With O=C(N[C@@H]1CC[C@@H](CCn2cc(-c3ccccn3)nn2)O[C@@H]1CO)c1ccccc1 the inhibition was 0.105%.
In the case of COCC(=O)Nc1ccc2c(c1)C(=O)N(C)C[C@@H](OC)[C@@H](C)CN(C(=O)c1ccccc1)[C@@H](C)CO2, the inhibition is reported as 0.0325%.
With CN1CCN(C(=O)C[C@@H]2C[C@H]3c4cc(NC(=O)NC5CCCC5)ccc4O[C@H]3[C@H](CO)O2)CC1 the inhibition was -0.193%.
Work on O=C(Cc1ccncc1)NCC[C@H]1CC[C@@H](NC(=O)Nc2ccc(Cl)cc2)[C@@H](CO)O1 yielded an inhibition of 0.092%.
COc1cccc(C(=O)Nc2ccc3c(c2)OC[C@H](C)NC[C@H](C)[C@H](OC)CN(C)C3=O)c1 showed an inhibition of -0.351%.
COCc1cn(CC[C@H]2CC[C@H](NC(=O)c3ccncc3)[C@H](CO)O2)nn1 showed an inhibition of 0.111%.
Work on O=C(NCC[C@@H]1CC[C@H](NS(=O)(=O)c2cccc(F)c2)[C@H](CO)O1)c1cnccn1 yielded an inhibition of -0.0355%.
